PubChem BioAssay AID1159580 (chemical genetic matrix, 2015)
Out of some 5,500 compounds screened, about 2,000 (36%) were called active. Inconclusive results (about 18%) are left out. Cut-off read from the data, not from the text of the source: active = normalized growth mostly below about 0.91 (no sharp cut-off); inconclusive = no clear call, values can overlap the other calls; inactive = mostly above about 0.92. The list shows a part of the results.

Assay: chemical genetic growth profiling, strain panel (AID 1159580);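 note: tested at 20 µM; growth read once vehicle control cultures reached saturation at 30 °C; 1 = growth at the plate median or of vehicle wells; lower values mean less growth of the strain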
Conditions: growth OD

Measured: normalized growth

CC1(C)C2CC(=O)[C@]3(C)C(CC[C@@]4(C)[C@H](c5ccoc5)OC(=O)[C@H]5O[C@]543)[C@@]2(C)C=C[C@@H]1O (some centres not stated)
inactive: S. cerevisiae deletion strains, locus YBR021W, strain FUR4, active compounds read low 0.944 | S. cerevisiae deletion strains, locus YBR229C, strain ROT2, active compounds read low 1.02 | S. cerevisiae deletion strains, locus YCL029C, strain bik1, active compounds read low 1 | S. cerevisiae deletion strains, locus YDL035C, strain GPR1, active compounds read low 1.02 | S. cerevisiae deletion strains, locus YDL074C, strain BRE1, active compounds read low 1.01 | S. cerevisiae deletion strains, locus YDL101C, strain DUN1, active compounds read low 0.994 | S. cerevisiae deletion strains, locus YDL134C, strain PPH21, active compounds read low 0.982 | S. cerevisiae deletion strains, locus YDL185W, strain tfp1, active compounds read low 1.01 | S. cerevisiae deletion strains, locus YDL192W, strain arf1, active compounds read low 1.01 | S. cerevisiae deletion strains, locus YDR101C, strain arx1, active compounds read low 0.993 | S. cerevisiae deletion strains, locus YDR150W, strain NUM1, active compounds read low 1.01 | S. cerevisiae deletion strains, locus YDR162C, strain NBP2, active compounds read low 1.01 | S. cerevisiae deletion strains, locus YDR318W, strain mcm21, active compounds read low 0.99 | S. cerevisiae deletion strains, locus YDR388W, active compounds read low 1.01 | S. cerevisiae deletion strains, locus YDR502C, strain sam2, active compounds read low 0.967 | S. cerevisiae deletion strains, locus YEL061C, strain CIN8, active compounds read low 1.01 | S. cerevisiae deletion strains, locus YER110C, active compounds read low 0.986 | S. cerevisiae deletion strains, locus YER155C, strain BEM2, active compounds read low 1.01 | S. cerevisiae deletion strains, locus YER167W, strain BCK2, active compounds read low 1.02 | S. cerevisiae deletion strains, locus YGL078C, strain dbp3, active compounds read low 0.981 | S. cerevisiae deletion strains, locus YGL086W, strain mad1, active compounds read low 0.989 | S. cerevisiae deletion strains, locus YGL248W, strain PDE1, active compounds read low 0.998 | S. cerevisiae deletion strains, locus YGR135W, strain pre9, active compounds read low 0.931 | S. cerevisiae deletion strains, locus YGR252W, strain gcn5, active compounds read low 0.844 | S. cerevisiae deletion strains, locus YHR030C, strain SLT2, active compounds read low 1.02 | S. cerevisiae deletion strains, locus YHR079C, strain IRE1 (second series), active compounds read low 0.99 | S. cerevisiae deletion strains, locus YHR094C, strain hxt1, active compounds read low 0.999 | S. cerevisiae deletion strains, locus YHR129C, strain ARP1, active compounds read low 1.01 | S. cerevisiae deletion strains, locus YHR200W, strain rpn10, active compounds read low 0.975 | S. cerevisiae deletion strains, locus YIL066C, strain RNR3, active compounds read low 1.04 | S. cerevisiae deletion strains, locus YIL073C, strain SPO22, active compounds read low 1.02 | S. cerevisiae deletion strains, locus YIL125W, strain kgd1, active compounds read low 0.995 | S. cerevisiae deletion strains, locus YIR030C, strain dcg1, active compounds read low 0.996 | S. cerevisiae deletion strains, locus YJL095W, strain BCK1, active compounds read low 1 | S. cerevisiae deletion strains, locus YJL134W, strain LCB3, active compounds read low 1.01 | S. cerevisiae deletion strains, locus YJL168C, strain set2, active compounds read low 0.993 | S. cerevisiae deletion strains, locus YJL187C, strain SWE1 (second series), active compounds read low 0.981 | S. cerevisiae deletion strains, locus YJR043C, strain POL32, active compounds read low 1.03 | S. cerevisiae deletion strains, locus YKL009W, strain mrt4, active compounds read low 0.988 | S. cerevisiae deletion strains, locus YKL068W, active compounds read low 1.01 | S. cerevisiae deletion strains, locus YKL085W, strain MDH1 (second series), active compounds read low 1.01 | S. cerevisiae deletion strains, locus YKL085W, strain MDH1, active compounds read low 1.01 | S. cerevisiae deletion strains, locus YKR001C, strain vps1, active compounds read low 1 | S. cerevisiae deletion strains, locus YLR039C, strain RIC1, active compounds read low 1.18 | S. cerevisiae deletion strains, locus YLR058C, strain SHM2, active compounds read low 0.996 | S. cerevisiae deletion strains, locus YLR102C, strain apc9, active compounds read low 1 | S. cerevisiae deletion strains, locus YLR262C, strain YPT6, active compounds read low 1.16 | S. cerevisiae deletion strains, locus YLR268W, strain sec22, active compounds read low 1 | S. cerevisiae deletion strains, locus YLR330W, strain CHS5, active compounds read low 1 | S. cerevisiae deletion strains, locus YLR371W, strain rom2, active compounds read low 1.01 | S. cerevisiae deletion strains, locus YLR418C, strain cdc73, active compounds read low 0.936 | S. cerevisiae deletion strains, locus YML016C, strain PPZ1, active compounds read low 1.03 | S. cerevisiae deletion strains, locus YML032C, strain rad52, active compounds read low 0.998 | S. cerevisiae deletion strains, locus YML124C, strain tub3, active compounds read low 0.995 | S. cerevisiae deletion strains, locus YMR078C, strain ctf18, active compounds read low 0.998 | S. cerevisiae deletion strains, locus YMR223W, strain ubp8, active compounds read low 0.97 | S. cerevisiae deletion strains, locus YMR263W, strain SAP30, active compounds read low 0.986 | S. cerevisiae deletion strains, locus YMR307W, strain GAS1, active compounds read low 1.1 | S. cerevisiae deletion strains, locus YNL067W, strain RPL9B, active compounds read low 0.97 | S. cerevisiae deletion strains, locus YNL128W, strain TEP1, active compounds read low 1.02 | S. cerevisiae deletion strains, locus YNL233W, strain BNI4, active compounds read low 0.975 | S. cerevisiae deletion strains, locus YNL250W, strain rad50, active compounds read low 0.986 | S. cerevisiae deletion strains, locus YNL271C, strain bni1, active compounds read low 1 | S. cerevisiae deletion strains, locus YNL298W, strain CLA4, active compounds read low 1.01 | S. cerevisiae deletion strains, locus YNL307C, strain MCK1, active compounds read low 1 | S. cerevisiae deletion strains, locus YNL322C, strain KRE1, active compounds read low 1.01 | S. cerevisiae deletion strains, locus YNR052C, strain pop2, active compounds read low 0.967 | S. cerevisiae deletion strains, locus YOL012C, strain htz1 1.21 | S. cerevisiae deletion strains, locus YOL147C, strain pex11, active compounds read low 0.993 | S. cerevisiae deletion strains, locus YOR061W, strain CKA2, active compounds read low 1.02 | S. cerevisiae deletion strains, locus YOR069W, strain VPS5, active compounds read low 1 | S. cerevisiae deletion strains, locus YOR136W, strain idh2, active compounds read low 0.985 | S. cerevisiae deletion strains, locus YOR144C, strain elg1, active compounds read low 1 | S. cerevisiae deletion strains, locus YOR184W, strain ser1, active compounds read low 0.993 | S. cerevisiae deletion strains, locus YOR316C, strain cot1, active compounds read low 1.01 | S. cerevisiae deletion strains, locus YPL241C, strain CIN2, active compounds read low 1.01 | S. cerevisiae deletion strains, locus YPR119W, strain clb2, active compounds read low 0.997 | S. cerevisiae deletion strains, locus YPR141C, strain kar3, active compounds read low 1.01 | S. cerevisiae deletion strains, locus YPR163C, strain tif3, active compounds read low 0.987 | S. cerevisiae deletion strains, locus YPR167C, strain met16, active compounds read low 0.985 | S. cerevisiae deletion strains, strain wtn01, active compounds read low 0.998 | S. cerevisiae strains, strain wild type, active compounds read low 1.01
